What all share (assay): DAPPL (digital affinity profiling via proximity ligation, sequencing); 10 mM Tris-HCl pH 7.5, 50 mM NaCl, 1 mM DTT, 4% glycerol, room temperature, 30 min; GST-TFs on glutathione beads, 16-mer random dsDNA library, 0.1% formaldehyde crosslink after washing; high values mean tight binding
What all share (conditions): protein: recombinant; tags: N-terminal GST; dsDNA, one strand shown

Test [1] concerns the target T1, ELK1 (Homo sapiens, UniProt P19419 1-428).
T1 sequence: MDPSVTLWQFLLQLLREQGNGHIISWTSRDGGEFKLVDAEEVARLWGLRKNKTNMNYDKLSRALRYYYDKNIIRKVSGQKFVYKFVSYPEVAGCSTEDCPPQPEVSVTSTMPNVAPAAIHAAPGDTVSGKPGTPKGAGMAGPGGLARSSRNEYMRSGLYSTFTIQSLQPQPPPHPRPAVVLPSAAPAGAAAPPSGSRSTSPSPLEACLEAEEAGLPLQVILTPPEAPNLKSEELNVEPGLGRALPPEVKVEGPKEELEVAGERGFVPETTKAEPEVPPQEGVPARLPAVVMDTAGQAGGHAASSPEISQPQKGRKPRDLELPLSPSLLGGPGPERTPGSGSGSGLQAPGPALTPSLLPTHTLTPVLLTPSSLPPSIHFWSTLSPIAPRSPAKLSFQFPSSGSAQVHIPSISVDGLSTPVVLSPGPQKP
The procedure, abridged: (§1)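 Each value of binding signal is a hexamer's read frequency for a factor divided by the same hexamer's frequency in the tag-only sample. Barcoded, bead-captured GST fusions of human transcription factors made in yeast were pooled with that sample and incubated with 200 nmole of a random double-stranded 16-mer DNA library in Tris/NaCl/DTT/glycerol buffer at room temperature for 30 min. Washing, 0.1% formaldehyde crosslinking, proximity ligation, PCR and Illumina NextSeq500 sequencing followed.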

Test [2] deals with T2, GABPA (Homo sapiens, UniProt Q06546 1-454).
T2 sequence: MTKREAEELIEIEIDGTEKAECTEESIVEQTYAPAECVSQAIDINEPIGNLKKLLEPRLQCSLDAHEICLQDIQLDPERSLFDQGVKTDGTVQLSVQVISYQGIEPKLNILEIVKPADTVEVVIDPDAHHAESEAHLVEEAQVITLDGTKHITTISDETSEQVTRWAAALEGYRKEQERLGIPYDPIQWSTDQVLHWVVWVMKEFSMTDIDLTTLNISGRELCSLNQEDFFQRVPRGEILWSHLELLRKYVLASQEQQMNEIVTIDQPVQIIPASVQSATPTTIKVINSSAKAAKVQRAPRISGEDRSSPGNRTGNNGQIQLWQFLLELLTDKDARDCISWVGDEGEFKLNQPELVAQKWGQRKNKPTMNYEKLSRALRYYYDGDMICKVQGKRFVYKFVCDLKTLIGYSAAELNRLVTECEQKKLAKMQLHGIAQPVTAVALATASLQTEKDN
Put shortly:
as §1

Test [3] concerns the target T3, ERG (Homo sapiens, UniProt P11308 1-479).
T3 sequence: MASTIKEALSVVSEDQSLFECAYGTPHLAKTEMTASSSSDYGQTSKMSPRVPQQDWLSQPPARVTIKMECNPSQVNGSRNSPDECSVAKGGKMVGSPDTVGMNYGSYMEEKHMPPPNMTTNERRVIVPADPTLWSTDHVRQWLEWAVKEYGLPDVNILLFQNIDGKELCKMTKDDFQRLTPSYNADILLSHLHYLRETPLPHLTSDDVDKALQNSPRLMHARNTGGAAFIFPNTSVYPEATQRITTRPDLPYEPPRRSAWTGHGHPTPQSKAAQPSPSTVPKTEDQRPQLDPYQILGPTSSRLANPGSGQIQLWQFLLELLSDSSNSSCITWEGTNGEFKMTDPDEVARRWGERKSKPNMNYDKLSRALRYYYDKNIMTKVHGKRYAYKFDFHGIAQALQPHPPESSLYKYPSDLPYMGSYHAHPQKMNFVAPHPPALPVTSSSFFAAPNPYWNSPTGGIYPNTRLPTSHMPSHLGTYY
Put shortly: as §1

The target of test [4] is ELF1 (Homo sapiens, UniProt P32519 1-619). The procedure, abridged: as §1
The target of test [5] is T4, EHF (Homo sapiens, UniProt Q9NZC4 1-300).
T4 sequence: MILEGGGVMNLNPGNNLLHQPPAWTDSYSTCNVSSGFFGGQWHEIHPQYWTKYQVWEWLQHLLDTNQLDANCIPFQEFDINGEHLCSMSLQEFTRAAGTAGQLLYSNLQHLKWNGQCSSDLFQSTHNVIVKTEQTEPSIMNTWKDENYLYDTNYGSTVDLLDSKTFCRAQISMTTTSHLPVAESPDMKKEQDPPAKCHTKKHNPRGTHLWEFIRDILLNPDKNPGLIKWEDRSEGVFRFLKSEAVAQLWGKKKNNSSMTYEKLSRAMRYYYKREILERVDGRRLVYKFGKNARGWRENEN
Put shortly: as §1

In test [6] the target is SPIB (Homo sapiens, UniProt Q01892 1-262). The procedure, abridged: as §1
The target of test [7] is ETV5 (Homo sapiens, UniProt P41161 1-510). Put shortly:
as §1

Test [8] has as its target T5, SPIC (Homo sapiens, UniProt Q8N5J4 1-248).
T5 sequence: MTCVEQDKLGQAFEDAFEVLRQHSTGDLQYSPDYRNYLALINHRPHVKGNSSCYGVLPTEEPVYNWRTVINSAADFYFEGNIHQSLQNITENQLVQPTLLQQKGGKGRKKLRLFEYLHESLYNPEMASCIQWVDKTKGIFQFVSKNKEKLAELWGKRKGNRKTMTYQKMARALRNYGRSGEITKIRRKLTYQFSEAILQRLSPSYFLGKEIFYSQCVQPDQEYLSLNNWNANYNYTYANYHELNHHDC
Put shortly: as §1

Test [9] has as its target ELF4 (Homo sapiens, UniProt Q99607 1-663). The procedure, abridged:
as §1

The target of test [10] is T6, ELK4 (Homo sapiens, UniProt P28324-2 1-405).
T6 sequence: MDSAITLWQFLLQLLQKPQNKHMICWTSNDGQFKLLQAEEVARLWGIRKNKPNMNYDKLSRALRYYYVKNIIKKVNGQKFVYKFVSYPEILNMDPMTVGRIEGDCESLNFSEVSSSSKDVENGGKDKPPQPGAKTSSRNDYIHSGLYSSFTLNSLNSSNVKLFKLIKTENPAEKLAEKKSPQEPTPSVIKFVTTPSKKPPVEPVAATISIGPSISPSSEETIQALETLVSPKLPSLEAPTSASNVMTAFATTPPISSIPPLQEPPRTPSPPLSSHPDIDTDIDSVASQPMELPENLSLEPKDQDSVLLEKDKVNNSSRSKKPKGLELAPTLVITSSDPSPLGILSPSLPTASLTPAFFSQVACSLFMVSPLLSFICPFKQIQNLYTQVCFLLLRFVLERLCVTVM
Put shortly:
as §1

Test [11] has as its target T7, ELF3 (Homo sapiens, UniProt P78545 1-371).
T7 sequence: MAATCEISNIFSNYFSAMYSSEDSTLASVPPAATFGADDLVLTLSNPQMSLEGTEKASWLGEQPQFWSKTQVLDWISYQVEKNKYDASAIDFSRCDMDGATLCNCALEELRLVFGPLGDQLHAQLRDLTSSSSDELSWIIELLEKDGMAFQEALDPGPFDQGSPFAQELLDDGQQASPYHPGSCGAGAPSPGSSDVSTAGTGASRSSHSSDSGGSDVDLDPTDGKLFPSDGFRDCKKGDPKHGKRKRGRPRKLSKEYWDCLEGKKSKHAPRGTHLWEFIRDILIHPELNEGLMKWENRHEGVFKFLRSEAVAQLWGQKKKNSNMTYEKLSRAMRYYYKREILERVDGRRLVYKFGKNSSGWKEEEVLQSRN
Put shortly: as §1

The target in test [12] is ETV1 (Homo sapiens, UniProt P50549 1-477). Put shortly: as §1
Test [13] addresses T8, ERF (Homo sapiens, UniProt P50548 1-548).
T8 sequence: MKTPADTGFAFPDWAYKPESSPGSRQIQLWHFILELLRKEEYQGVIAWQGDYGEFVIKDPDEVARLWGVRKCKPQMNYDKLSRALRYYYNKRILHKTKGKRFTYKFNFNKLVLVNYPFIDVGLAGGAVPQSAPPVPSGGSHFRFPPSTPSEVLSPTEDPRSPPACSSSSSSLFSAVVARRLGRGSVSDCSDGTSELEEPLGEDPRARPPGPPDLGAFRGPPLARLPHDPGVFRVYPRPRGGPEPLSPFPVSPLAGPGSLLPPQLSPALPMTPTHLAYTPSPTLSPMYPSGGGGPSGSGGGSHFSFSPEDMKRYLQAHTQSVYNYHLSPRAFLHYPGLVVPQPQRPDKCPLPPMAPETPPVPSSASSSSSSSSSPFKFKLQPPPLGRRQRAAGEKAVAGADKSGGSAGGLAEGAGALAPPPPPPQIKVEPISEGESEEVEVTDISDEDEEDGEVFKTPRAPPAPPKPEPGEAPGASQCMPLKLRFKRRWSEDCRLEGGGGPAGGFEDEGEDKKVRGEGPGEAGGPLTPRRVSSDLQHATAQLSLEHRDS
Put shortly: as §1

Test [14] has as its target T9, ETV3L (Homo sapiens, UniProt Q6ZN32 1-361).
T9 sequence: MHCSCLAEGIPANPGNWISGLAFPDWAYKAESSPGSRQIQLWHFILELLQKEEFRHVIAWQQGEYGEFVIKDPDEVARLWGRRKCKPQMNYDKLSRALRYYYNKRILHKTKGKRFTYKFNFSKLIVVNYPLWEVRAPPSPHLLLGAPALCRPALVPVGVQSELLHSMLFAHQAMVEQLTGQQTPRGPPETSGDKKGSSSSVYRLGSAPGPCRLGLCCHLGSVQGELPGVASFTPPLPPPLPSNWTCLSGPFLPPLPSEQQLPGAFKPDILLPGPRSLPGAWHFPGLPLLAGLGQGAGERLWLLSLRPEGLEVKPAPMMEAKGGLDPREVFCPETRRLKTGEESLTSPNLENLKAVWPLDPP
The procedure, abridged: as §1

Test [15] deals with T10, ETS2 (Homo sapiens, UniProt P15036 1-469).
T10 sequence: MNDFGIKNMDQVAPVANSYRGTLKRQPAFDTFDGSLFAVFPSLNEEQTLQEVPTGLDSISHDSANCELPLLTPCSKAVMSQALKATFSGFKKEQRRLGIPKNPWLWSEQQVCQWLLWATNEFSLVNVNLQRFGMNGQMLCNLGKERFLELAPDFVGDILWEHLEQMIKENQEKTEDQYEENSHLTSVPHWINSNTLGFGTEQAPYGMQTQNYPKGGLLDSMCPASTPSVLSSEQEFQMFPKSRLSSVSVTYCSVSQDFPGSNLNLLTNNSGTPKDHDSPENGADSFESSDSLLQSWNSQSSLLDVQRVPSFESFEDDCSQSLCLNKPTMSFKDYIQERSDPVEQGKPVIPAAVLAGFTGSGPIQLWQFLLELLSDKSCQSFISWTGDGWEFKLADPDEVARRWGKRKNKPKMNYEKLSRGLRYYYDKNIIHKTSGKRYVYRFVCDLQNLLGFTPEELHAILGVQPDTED
Put shortly:
as §1

For test [16], the target named is T11, SPDEF (Homo sapiens, UniProt O95238 1-335).
T11 sequence: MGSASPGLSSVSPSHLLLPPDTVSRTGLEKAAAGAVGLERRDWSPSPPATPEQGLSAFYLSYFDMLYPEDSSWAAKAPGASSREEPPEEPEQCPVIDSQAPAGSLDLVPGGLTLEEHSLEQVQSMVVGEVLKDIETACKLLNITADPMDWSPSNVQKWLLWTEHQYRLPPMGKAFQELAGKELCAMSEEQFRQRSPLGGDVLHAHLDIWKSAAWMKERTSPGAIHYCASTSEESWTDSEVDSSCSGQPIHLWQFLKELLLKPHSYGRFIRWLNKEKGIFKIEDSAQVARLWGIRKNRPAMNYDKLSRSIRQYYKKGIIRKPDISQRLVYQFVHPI
The procedure, abridged:
as §1

For test [17], the target named is T12, ETV7 (Homo sapiens, UniProt Q9Y603 1-341).
T12 sequence: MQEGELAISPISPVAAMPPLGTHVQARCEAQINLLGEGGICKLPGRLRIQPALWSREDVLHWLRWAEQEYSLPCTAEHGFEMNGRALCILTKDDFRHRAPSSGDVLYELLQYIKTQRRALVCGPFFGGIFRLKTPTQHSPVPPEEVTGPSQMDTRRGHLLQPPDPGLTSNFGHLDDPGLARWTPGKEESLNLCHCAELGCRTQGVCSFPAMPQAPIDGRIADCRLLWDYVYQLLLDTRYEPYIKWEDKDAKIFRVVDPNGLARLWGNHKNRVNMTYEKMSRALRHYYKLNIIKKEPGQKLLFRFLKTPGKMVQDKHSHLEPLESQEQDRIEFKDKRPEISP
The procedure, abridged:
as §1

For test [18], the target named is T13, ETV3 (Homo sapiens, UniProt P41162-2 1-143).
T13 sequence: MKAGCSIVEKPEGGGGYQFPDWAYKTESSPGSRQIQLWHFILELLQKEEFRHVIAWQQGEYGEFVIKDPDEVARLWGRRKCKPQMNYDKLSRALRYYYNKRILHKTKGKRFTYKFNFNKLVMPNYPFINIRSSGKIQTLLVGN
Put shortly:
as §1

The target of test [19] is ETV6 (Homo sapiens, UniProt P41212 1-452). Put shortly: as §1
Sequence of ETV6 (P41212 whole entry): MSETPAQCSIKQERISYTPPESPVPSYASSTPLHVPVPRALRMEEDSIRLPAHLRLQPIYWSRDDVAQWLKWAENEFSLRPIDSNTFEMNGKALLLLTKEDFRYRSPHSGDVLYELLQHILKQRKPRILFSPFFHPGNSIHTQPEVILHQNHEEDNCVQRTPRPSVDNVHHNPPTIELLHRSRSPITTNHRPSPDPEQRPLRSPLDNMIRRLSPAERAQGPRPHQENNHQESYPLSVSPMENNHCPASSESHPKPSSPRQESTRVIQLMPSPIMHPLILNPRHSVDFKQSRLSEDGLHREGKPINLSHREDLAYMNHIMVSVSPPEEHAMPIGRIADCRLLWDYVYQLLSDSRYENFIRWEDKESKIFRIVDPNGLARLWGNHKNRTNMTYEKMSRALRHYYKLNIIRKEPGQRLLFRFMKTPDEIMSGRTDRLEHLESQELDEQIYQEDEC

Sequence of SPIB (Q01892 whole entry): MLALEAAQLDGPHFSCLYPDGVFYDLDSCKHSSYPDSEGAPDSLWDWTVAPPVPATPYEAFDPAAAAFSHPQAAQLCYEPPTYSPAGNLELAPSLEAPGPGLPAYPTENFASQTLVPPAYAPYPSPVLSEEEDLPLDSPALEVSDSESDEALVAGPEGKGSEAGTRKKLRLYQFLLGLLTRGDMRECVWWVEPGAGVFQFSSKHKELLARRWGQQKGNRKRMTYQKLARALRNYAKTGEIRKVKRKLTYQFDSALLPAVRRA
Sequence of ELF1 (P32519 whole entry): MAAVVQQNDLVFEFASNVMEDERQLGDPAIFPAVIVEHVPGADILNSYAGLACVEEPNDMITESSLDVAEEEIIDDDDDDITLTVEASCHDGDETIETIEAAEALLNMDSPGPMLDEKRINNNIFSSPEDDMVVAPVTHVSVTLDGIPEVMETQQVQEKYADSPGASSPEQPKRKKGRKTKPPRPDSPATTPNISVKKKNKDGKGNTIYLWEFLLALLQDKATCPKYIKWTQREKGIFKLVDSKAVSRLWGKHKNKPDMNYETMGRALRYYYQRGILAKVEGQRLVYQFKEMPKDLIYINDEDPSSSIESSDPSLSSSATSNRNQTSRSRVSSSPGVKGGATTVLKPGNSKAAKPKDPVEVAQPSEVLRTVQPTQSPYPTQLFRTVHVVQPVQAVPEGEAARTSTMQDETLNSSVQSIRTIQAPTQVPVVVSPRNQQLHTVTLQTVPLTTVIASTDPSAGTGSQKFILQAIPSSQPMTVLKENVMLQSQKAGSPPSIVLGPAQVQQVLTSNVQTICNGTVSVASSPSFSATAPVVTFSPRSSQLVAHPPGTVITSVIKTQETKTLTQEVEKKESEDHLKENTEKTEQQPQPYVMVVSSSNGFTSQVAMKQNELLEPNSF
Sequence of ETV1 (P50549 whole entry): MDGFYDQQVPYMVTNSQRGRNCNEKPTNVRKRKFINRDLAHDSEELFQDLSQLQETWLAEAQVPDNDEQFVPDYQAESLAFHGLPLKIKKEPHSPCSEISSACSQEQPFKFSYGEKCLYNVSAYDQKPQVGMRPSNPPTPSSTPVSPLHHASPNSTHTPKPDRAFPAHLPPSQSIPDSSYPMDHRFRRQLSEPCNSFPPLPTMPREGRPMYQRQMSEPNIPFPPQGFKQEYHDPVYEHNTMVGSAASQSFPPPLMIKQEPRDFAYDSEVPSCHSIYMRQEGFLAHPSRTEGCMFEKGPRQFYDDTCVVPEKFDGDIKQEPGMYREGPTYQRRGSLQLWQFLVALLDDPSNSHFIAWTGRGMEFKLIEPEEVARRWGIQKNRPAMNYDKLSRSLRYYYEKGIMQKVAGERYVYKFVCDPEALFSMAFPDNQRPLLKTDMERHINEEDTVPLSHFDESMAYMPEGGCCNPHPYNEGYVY
Sequence of ELF4 (Q99607 whole entry): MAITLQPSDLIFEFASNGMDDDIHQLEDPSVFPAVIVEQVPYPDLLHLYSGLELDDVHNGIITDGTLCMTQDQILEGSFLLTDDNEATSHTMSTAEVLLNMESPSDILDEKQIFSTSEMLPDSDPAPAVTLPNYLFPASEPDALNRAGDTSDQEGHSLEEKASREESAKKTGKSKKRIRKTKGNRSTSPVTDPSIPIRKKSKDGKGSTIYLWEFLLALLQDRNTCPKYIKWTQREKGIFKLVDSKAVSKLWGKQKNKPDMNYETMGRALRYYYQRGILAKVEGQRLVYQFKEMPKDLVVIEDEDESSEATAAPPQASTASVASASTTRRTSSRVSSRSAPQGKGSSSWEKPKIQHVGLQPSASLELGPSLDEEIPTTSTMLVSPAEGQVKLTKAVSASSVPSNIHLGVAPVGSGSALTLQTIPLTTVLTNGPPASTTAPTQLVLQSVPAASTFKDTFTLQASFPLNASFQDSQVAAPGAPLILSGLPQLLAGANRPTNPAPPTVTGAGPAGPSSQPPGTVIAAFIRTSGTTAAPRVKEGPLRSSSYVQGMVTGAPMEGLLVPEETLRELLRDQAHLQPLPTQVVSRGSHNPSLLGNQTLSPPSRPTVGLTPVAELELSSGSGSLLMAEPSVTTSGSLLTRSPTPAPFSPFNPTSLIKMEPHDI
Sequence of ETV5 (P41161 whole entry): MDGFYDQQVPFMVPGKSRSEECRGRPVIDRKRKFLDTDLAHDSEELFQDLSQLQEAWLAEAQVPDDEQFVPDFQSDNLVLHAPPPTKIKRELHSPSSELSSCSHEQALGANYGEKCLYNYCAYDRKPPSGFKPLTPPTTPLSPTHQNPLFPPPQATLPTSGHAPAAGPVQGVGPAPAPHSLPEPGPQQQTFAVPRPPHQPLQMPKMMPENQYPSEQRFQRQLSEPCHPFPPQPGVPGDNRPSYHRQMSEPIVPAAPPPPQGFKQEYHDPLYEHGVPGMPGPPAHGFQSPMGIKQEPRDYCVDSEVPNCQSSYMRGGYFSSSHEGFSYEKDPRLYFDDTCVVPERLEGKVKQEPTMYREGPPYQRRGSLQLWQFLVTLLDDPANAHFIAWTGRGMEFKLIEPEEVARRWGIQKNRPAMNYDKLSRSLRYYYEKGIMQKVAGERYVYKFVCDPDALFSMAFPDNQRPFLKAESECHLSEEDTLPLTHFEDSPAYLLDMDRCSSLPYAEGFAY

On to CACAGC, for which the binding signal is 1.09 fold enrichment (6-mer frequency, TF over GST control) in test [1]; 1.02 fold enrichment (6-mer frequency, TF over GST control) in test [2]; 1.03 fold enrichment (6-mer frequency, TF over GST control) in test [3]; 1.11 fold enrichment (6-mer frequency, TF over GST control) in test [4]; 1.02 fold enrichment (6-mer frequency, TF over GST control) in test [5]; 1.05 fold enrichment (6-mer frequency, TF over GST control) in test [6]. Besides, the binding signal in test [7] is 1.01 fold enrichment (6-mer frequency, TF over GST control); in [8], 1.1 fold enrichment (6-mer frequency, TF over GST control); in [9], 1.08 fold enrichment (6-mer frequency, TF over GST control); in test [10] it was 1.04 fold enrichment (6-mer frequency, TF over GST control); in test [11], 1.04 fold enrichment (6-mer frequency, TF over GST control); in [12] it was 1.1 fold enrichment (6-mer frequency, TF over GST control). Besides, the binding signal in [13] was 1.07 fold enrichment (6-mer frequency, TF over GST control); in test [14] it was 1.17 fold enrichment (6-mer frequency, TF over GST control); in [15] it was 1.01 fold enrichment (6-mer frequency, TF over GST control); in [16], 1.03 fold enrichment (6-mer frequency, TF over GST control); in test [17] it was 1.12 fold enrichment (6-mer frequency, TF over GST control); in test [18] it was 1.05 fold enrichment (6-mer frequency, TF over GST control). Also, the binding signal in test [19] was 1.01 fold enrichment (6-mer frequency, TF over GST control).
